According to PubChem BioAssay (NCATS):
“And” between values parts separate entries of the source, which are not always exact repeats. Equal values may be shown once. Results filed as inconclusive are left out. A number with no mark means an inactive call. The call rests on the fitted dose curve; in most records, active means well fitted activation curve with a large enough effect; inconclusive means small, poorly fitted or top-dose-only effect; inactive means no such curve, though single readings can be large or run the other way.

The compounds below were run against Cellular tumor antigen p53 (Homo sapiens) (UniProt P04637) (assay: Primary qHTS for small molecule compounds that upregulate eGFP-tagged delta133p53alpha (in N-terminal) cells. (AID 2060322;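 further: series mostly up to about 56 µM; 0% = DMSO vehicle and 100% = reference activator; nearly all actives have a fitted effect of over 75% in size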)). Settings: NCI-H358 eGFP-delta133p53alpha fluorescence, 24 h; activation: hits give high values.
Chain of Cellular tumor antigen p53 (Homo sapiens) (P04637 whole entry, looked up): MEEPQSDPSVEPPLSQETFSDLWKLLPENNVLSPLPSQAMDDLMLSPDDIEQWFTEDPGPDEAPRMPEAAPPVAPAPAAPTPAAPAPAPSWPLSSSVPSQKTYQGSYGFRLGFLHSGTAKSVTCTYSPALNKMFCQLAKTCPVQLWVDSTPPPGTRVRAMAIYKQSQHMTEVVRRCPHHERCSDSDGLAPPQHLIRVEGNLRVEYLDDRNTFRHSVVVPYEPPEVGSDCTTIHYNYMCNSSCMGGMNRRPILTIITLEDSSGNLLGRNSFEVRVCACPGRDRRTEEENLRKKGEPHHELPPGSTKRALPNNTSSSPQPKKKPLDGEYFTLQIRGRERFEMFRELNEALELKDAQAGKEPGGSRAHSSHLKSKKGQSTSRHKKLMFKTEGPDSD
Outline: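 NCI-H358 cells pre-induced 24 h with 10 ng/ml doxycycline to express N-terminal eGFP-delta133p53alpha, then dosed 24 h at 37C without doxycycline; fixed, Hoechst-stained, GFP intensity by laser scanning cytometry, normalized to DMSO (0%) and 57.5 uM 5-azacytidine (100%).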

Compared with `C=CCc1ccc(O)c(OC)c1`, `C/C=C/c1ccc(O)c(OC)c1` is lower in activation: 15.1% for the first, -0.837% for the second.

Compared with `CNC(=O)c1c(I)c(NC(=O)CCCCC(=O)Nc2c(I)c(C(=O)O)c(I)c(C(=O)NC)c2I)c(I)c(C(=O)O)c1I`, `CON=C(C(=O)N[C@@H]1C(=O)N2C(C(=O)O)=C(CSC(=O)c3ccco3)CS[C@H]12)c1csc(N)n1` is higher in activation: -10% for the first, 4.83% for the second.

Compared with `O=S(=O)(O)c1ccc(O)cc1`, `NCc1ccc(S(N)(=O)=O)cc1` is lower in activation: 5.08% for the first, -15.9% for the second.

Compared with `C[C@H](NC(=O)/C(C#N)=C/c1ccc(O)c(O)c1)c1ccccc1`, `O=C(O)c1ccccc1Nc1cc(Cl)ccc1C(=O)O` is lower in activation: -11.2% for the first, -31% for the second.

First: CC(C)C[C@@H](N)C(=O)O
Second: Cc1ccc(C(=O)C(=O)O)cc1C
The activation of the first is lower: -14.2% for the first, -13% for the second.

Going from `O=C(O)c1ccccn1` to `NNc1nnc(NN)c2ccccc12`, the activation falls from 17.6% to -35.1%.

First: N#CC(=C(O)c1ccc(Cl)cc1Cl)c1nc2cc(Cl)ccc2c(=O)[nH]1
Second: C=C1[C@H](n2cnc3c(=O)[nH]c(N)nc32)C[C@H](O)[C@H]1CO
The activation of the first is higher: 7.18% for the first, -20.5% for the second.

First: CCC(=O)O[C@]1(C(=O)COC)[C@@H](C)C[C@H]2[C@@H]3CCC4=CC(=O)C=C[C@]4(C)C3(F)[C@@H](O)C[C@@]21C (stereo not given in full)
Second: CC(=O)O[C@]1(C(C)=O)CC[C@H]2[C@@H]3C=C(C)C4=CC(=O)CC[C@]4(C)[C@@H]3CC[C@@]21C
The activation of the first is higher: -4.18% for the first, -16.9% for the second.

Going from `NC1CCN(c2cccc(Cl)n2)CC1` to `CC(=O)c1ccc2c(c1)N(CCCN1CCC(CCO)CC1)c1ccccc1S2`, the activation rises from -10.7% to 0%.

Going from `Cn1c([N+](=O)[O-])cnc1COC(N)=O` to `CCCCOC(=O)c1ccc(N)cc1`, the activation rises from -9.6% to 19.8%.

First: C=CC[N+]1([C@H]2C[C@H]3[C@@H]4CC[C@H]5C[C@H](O)[C@@H](N6CCOCC6)C[C@]5(C)[C@@H]4CC[C@]3(C)[C@H]2OC(C)=O)CCCC1
Second: CC(=O)O[C@H]1C[C@@H]2CC[C@H]3[C@H]4C[C@H]([N+]5(C)CCCCC5)[C@@H](OC(C)=O)[C@@]4(C)CC[C@@H]3[C@@]2(C)C[C@H]1N1CCCCC1
The activation of the first is higher: 4.45% for the first, -4.56% for the second.

Going from `O=C(O)/C=C\C(=O)O` to `NC(=O)c1ncn([C@@H]2O[C@H](CO)[C@@H](O)[C@@H]2O)n1`, the activation rises from -25.4% to -6.05%.

Compared with `CC(C)C(=O)Nc1cccc(C(F)(F)F)c1`, `Cc1nc(NC(=O)N2CCC[C@@H]2C(N)=O)sc1-c1ccnc(C(C)(C)C(F)(F)F)c1` is higher in activation: -15.3% for the first, -9.38% for the second.

Compared with `OCC(O)C(O)C(O)CO` (stereo not given), `CC[C@@H](CO)NCCN[C@@H](CC)CO` is lower in activation: 28.5% for the first, -10% for the second.

Compared with `COc1ccc(-c2cc(C(F)F)nn2-c2ccc(S(N)(=O)=O)cc2)cc1F`, `O=C1NC(=O)C(=Cc2ccc(-c3ccc(F)cc3)o2)S1` is higher in activation: -21.8% for the first, -1.63% for the second.

First: O=c1[nH]c(=O)n([C@H]2C[C@@H](O)[C@@H](CO)O2)cc1I
Second: O=c1[nH]c2cc(C(F)(F)F)c(N3CCOCC3)cc2n(CP(=O)(O)O)c1=O
The activation of the first is higher: 6.89% for the first, 6.21% for the second.

Compared with `COc1ccc(C(Cl)=C(c2ccc(OC)cc2)c2ccc(OC)cc2)cc1`, `CCOC1OC(=O)C[C@H]1NC(=O)[C@@H]1CCCN1C(=O)[C@@H](NC(=O)c1ccc(N)c(Cl)c1)C(C)(C)C` (stereo not given in full) is higher in activation: -1.67% for the first, 110% for the second.

First: CC(C)=CCCC(C)=CCCC(C)=CCCC(C)=CCCC(C)=CCCC(C)=CCCC(C)=CCCC(C)=CCCC(C)=CCO
Second: CCCCOC(=O)CCCCCCCCC(=O)OCCCC
The activation of the first is higher: 8.65% for the first, -7.53% for the second.

`CC[C@H]1OC(=O)[C@H](C)[C@@H](O[C@H]2C[C@@](C)(OC)[C@@H](O)[C@H](C)O2)[C@H](C)[C@@H](O[C@@H]2O[C@@H](C)C[C@H](N(C)C)[C@@H]2O)[C@](C)(O)C[C@@H](C)C(=O)[C@H](C)[C@@H](O)[C@]1(C)O` gave an activation of 29.3%.

`OC[C@@H](O)[C@H](O)[C@H](O)[C@@H](O)CO` was tested, and the activation was -3.35% and 22.6%.
In the case of `CC(C=CC1=C(C)CCCC1(C)C)=CC=CC(C)=CC(=O)O`, the activation is reported as 15.8% and -23.6%.
With `COc1cc2nc(N3CCN(C(=O)C4CCCO4)CC3)nc(N)c2cc1OC` (stereo not given) the activation was 1.69% and 38.8%.
